In the supplement of paper PMC11417369:
± gives the standard deviation of the averaged measurements. In all, about 25,000 sequences were measured (“ln(normalized median fluorescence intensity)”: median about 10, highest 2% from about 12 on). The list comes from a sample in which the highest values are over-represented; it also holds similar and randomly drawn sequences.

What follows are sequences tested on PfAP2-G AP2 domain (GST-tagged) (assay: gcPBM binding intensity (ln(normalized median fluorescence intensity)); higher = stronger DNA binding).
Method in brief: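 An Agilent 4 × 180k array of primer-extended double-stranded 36-bp intergenic genomic probes, with negative controls, was incubated for 1 h with GST-tagged P. falciparum DNA-binding domains expressed in E. coli. Alexa488 anti-GST antibody detected bound protein, scanned at 488 nm. Binding intensity is the highest Masliner-normalised natural-log median intensity across replicate spots of either probe orientation.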

Sequence | gcPBM binding intensity (ln)
ATTTTATATATGTGTTGTACGGTGAACATTTTGATA [XGTACX_site6538] | 10.8 ± 0.58
TATTTAAATTAATATTGTACATATATTTATAATATA [XGTACX_site6109] | 11.1 ± 0.71
ATATGATCATTTTATCATTTTGCTTTTTCTTTTTTT [CACACA_negctrl_site1325] | 9.4 ± 0.42
TTATTTATTTATATAGTGCAATAAACACATAAATAG | 10.1 ± 0.26
TATAAATATTATAATTGTACATATTATAAAAATTTT [XGTACX_site2719] | 11 ± 0.75
ATCCTTTATTTTTTTTGTACATAAAAATAACTCGAG [XGTACX_site3885] | 11.1 ± 0.62
TATAATAATAATTATTGTACGATTAGGTTAATTCAT [XGTACX_site1984] | 11.1 ± 0.7
AAAAAAAAATCATATTGTACGTAAAAAAAAAAAAAA [XGTACX_site476] | 11.4 ± 1
AGTATAACTTTTGCGCGTACACACATTTATCCTCTT [XGTACX_site429] | 11.6 ± 0.72
CTATACATATTATATAGTACTTTATTATTATGACTA [XGTACX_site1382] | 10.8 ± 0.45
AATTATAATAATAATAGTACATAAGTATATAAATAA [XGTACX_site2400] | 11 ± 0.62
AAATATATATATTTACGTACATATATACAAATAGAG [XGTACX_site6067] | 11.4 ± 0.81
TTCTATATATATATAGACAAACGATAAAATAAAAAA [GTGCAC_negctrl_site142] | 10.1 ± 0.23
ATATGATTAATTAAGTGTACGTATTTATAATTATAA [XGTACX_site5783] | 11.7 ± 1
TTCATTAATGTGTAATGTACTTGTAATATGGGATTA [XGTACX_site3903] | 11.1 ± 0.82
TATATACATATATGTACACACATTACAGATGTACAT [CACACA_site966] | 11.7 ± 0.93
AAATATAAAAGTATATGTACATATATATATATATAT [XGTACX_site7446] | 11.2 ± 0.64
TAACAATAACTTTATACACACATAATATAAATATAT [CACACA_site7635] | 9.87 ± 0.014
TTTTTTTTTTTTGAGTGTACTAAAATATTACCTTTT [XGTACX_site646] | 11.2 ± 0.99

Sequence | gcPBM binding intensity (ln)
AAATTATAATATAATACACACATAAAAAAAAAATCA [CACACA_site3634] | 9.975 ± 0.049
TAAAATTTAAAAAGGTGTACACTATAAATTAAAATA [XGTACX_site2081] | 11.7 ± 0.95
TTCCTTTGTCCTAACTGTACTCAAATTTATTAGTGG [XGTACX_site226] | 11.8 ± 0.75
AAATTAATGTATATGTGAAGCAAGGGATGCGGCAGA [CACACA_negctrl_site406] | 10.2 ± 0.12
TATTATATATATAGGTGTACGCATTTGTCCTTTATA [XGTACX_site1385] | 11.7 ± 1.1
TGTGTAGCTAGGGGGTTGCTAATTTTTGTTTTGACC [CACACA_negctrl_site634] | 10.9 ± 0.57
TATATATACATATACACACACACACCGATATATATA [CACACA_site8706] | 10.1 ± 0.26
AATTTTCAATAGTATACACACAATTCTATAAATATA [CACACA_site6650] | 9.84 ± 0.042
ATATATAAAATATATTGTACATTAACATATATATTT [XGTACX_site2055] | 10.7 ± 0.43
TAAGGTTAAATAATATGTACATATTATTATATATAT [XGTACX_site6953] | 11.3 ± 0.72
AAAGAAGGGGGGGGAAAAAAAAATAAAAGAGGAAAA [XGTACX_negctrl_site92] | 11 ± 0.77
TTATTTTTTTTGTGTTGTACAATTTATTACTACTAA [XGTACX_site346] | 11.3 ± 0.82
ATTTATATTTATAAATGTACACATATATATTTCATT [XGTACX_site2723] | 11.2 ± 0.63
GCATAAGAAATAAATAGTACACACATAGACACACAC [XGTACX_site3095] | 11.6 ± 0.85
TATATGTGGGTTTTTTTTATGTGTTTTTCTTTTTTT [CACACA_negctrl_site936] | 10.2 ± 0.18
TAATATTCAATTATACGTACACATATATATATATAT [XGTACX_site4245] | 11.8 ± 1.1
TTTTTTTTCTCACAAAAAATAATTAACAAAAAGGAA [XGTACX_negctrl_site154] | 10.2 ± 0.32
CATAAATACTATATATGTACGTAATTTTTAAAACAT [XGTACX_site7710] | 11.6 ± 0.83
CAAACCTATATACAAACATGCAATCCACATATTGGT [TGCATGCA_site756] | 9.99 ± 0.13

Sequence | gcPBM binding intensity (ln)
GAAAGAATAAAATTTACACACATATATATATACATA [CACACA_site2250] | 9.745 ± 0.035
ACTTTCAAGGATGTACGTACATATGTATTTTATAAC [XGTACX_site6714] | 11.7 ± 0.91
ATAAAATATAAAAAAAGTACAAAAAAAAAAAAAAAA [XGTACX_site6657] | 11.2 ± 1.1
ATTAAAAAAATATACGCACACAAAATGTAATAACAA [CACACA_site2439] | 10.4 ± 0.21
CAACATATGCATATGTGTACATATTTTATTTTCAAC [XGTACX_site2237] | 11.7 ± 1.1
CTATAATAGAAGTGTACACACATATTTATGTCTGTA [CACACA_site7462] | 11.7 ± 0.93
TTAAAAATGTTGGAAAGTACATATTTTTTAAAAGTA [XGTACX_site802] | 11.1 ± 0.61
AAAATATATATATATATATATATATGTATACTCCTA [XGTACX_negctrl_site312] | 10 ± 0.29
ACATAAATAATAAAAACACACATATGTACAGATATA [CACACA_site5112] | 11.1 ± 0.59
TATTTTGAAAATAAAAGTACAAATTTTATATTTAAA [XGTACX_site3238] | 11.1 ± 0.83
ATAGAATAATATTGTAGTACTAAAAATATTCATTTT [XGTACX_site6447] | 11.4 ± 0.92
TTGTTCTATATATATGCATGCACGTATGTTAAATTA [TGCATGCA_site659] | 10.3 ± 0.33
TTTTGGATACTTCATTTGTCCTGTTTTTTTTTTTTA [CACACA_negctrl_site399] | 10.7 ± 0.37
AAATAAAATTTTATGTGTACGCAAAAAGTTGTAAGC [XGTACX_site8911] | 11.9 ± 1.3
AAAAAAAAAAAAATACGTACACAAAAAATTGCAAAG [XGTACX_site5663] | 11.6 ± 0.81
AATACAATATAAAGGTGTACATATATATATATATAT [XGTACX_site68] | 11.4 ± 0.9
TAAGTCATATAAATGTGTACATAAAAAAAAAAAATG [XGTACX_site1645] | 11.6 ± 1
TATTTTCAAAATGTTGTACACACAAAAAAAAAAAAA [CACACA_site8437] | 11.5 ± 1.1
AGGTGAGCTCAGACTACACACACAAAGAAAAAAATA [CACACA_site8439] | 10.2 ± 0.28
